# Screening data deposited in PubChem BioAssay by National Center for Advancing Translational Sciences (NCATS).
# A selection: hits, their analogues and other compounds. The true share with any hit is near 10%.
# GLS inhibitor – blocks human kidney-isoform glutaminase activity. GLS enzymatic activity, qHTS titration. Potency, µM (doses to about 45.5 µM), actives largely listed as inhibitors. 410,000 tested, 0.21% active. O94925. AID 624170
#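 Read-out is an Amplex red fluorescence increase coupled through glutamate oxidase and HRP, measured before and after 30 min room-temperature incubation. hKGA is in 45 mM KH2PO4 (pH 8.2) with 0.02% Tween-20; glutamine added as 1mM solution.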
# L3MBTL1 block – L3MBTL1 (human) inhibition. 230,000 tested, 0.66% active. AlphaScreen L3MBTL1–H3K9me1 peptide binding. Potency, µM (top dose mostly 57.1 µM), usual class: inhibitors. AID 485360. Q9Y468; also: nearly all actives have a fitted effect of over 60% in size
#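 AlphaScreen assay: L3MBTL1 (50 nM final) was preincubated 30 min at room temperature with biotinylated H3(1-15)K9me1 peptide (75 nM final), then 30 min with library compounds; streptavidin donor and nickel chelate acceptor beads (10 ug/mL final) added, 30 min dark.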
# JMJD2A Tudor – JMJD2A Tudor domain (human) inhibition. O75164. AlphaScreen JMJD2A-Tudor / H3K4me3 peptide binding. Potency, µM (series often up to 114 µM), hits mostly inhibitors. 390,000 tested, 4.4% active; also: nearly all actives have a fitted effect of over 50% in size
# Target sequence (O75164 whole entry, looked up, the tested form may be a part): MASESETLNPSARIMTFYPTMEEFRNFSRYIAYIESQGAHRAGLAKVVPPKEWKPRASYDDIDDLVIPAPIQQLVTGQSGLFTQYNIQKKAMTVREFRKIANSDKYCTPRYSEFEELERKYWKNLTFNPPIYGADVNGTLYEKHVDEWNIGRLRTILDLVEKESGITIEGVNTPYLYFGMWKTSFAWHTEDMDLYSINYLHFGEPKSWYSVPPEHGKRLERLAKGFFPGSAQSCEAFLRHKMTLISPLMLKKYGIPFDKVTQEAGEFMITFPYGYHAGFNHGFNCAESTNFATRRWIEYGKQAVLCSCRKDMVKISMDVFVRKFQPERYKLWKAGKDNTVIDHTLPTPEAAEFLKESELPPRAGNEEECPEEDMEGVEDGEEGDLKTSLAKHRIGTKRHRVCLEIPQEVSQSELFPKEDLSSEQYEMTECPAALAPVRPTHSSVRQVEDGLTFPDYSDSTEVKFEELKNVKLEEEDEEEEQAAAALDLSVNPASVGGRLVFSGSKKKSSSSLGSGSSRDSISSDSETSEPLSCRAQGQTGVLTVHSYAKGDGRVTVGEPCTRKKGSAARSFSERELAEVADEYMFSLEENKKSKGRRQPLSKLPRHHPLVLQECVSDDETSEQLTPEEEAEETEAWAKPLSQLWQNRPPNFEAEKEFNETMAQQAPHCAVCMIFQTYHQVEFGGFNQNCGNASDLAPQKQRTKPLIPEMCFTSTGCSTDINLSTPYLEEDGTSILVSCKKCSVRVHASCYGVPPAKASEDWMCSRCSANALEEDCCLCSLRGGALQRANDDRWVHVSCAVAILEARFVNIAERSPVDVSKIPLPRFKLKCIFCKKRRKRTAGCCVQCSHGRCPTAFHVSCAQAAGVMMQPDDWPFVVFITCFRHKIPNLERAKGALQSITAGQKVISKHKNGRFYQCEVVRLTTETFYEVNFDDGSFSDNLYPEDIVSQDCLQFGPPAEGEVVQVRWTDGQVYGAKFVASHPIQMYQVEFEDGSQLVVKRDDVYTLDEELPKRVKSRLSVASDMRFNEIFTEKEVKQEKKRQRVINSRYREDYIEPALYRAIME
# G9a block – inhibitors of human histone lysine methyltransferase G9a; Q96KQ7; G9a H3K9 monomethylation, AlphaScreen, 2 h; Potency, µM (doses to about 102 µM), hits mostly inhibitors; 350,000 tested, 8.8% active; also: nearly all actives have a fitted effect of over 75% in size
#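 Quantitative HTS format: methyltransferase activity on a biotin-tagged H3K9 peptide is measured by AlphaScreen, using a rabbit anti-monomethyl-H3K9 antibody with streptavidin donor and anti-IgG acceptor beads. Final levels are 20 nM enzyme, 500 nM peptide, 20 uM SAM; 2 h RT.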
# BAZ2B block – inhibitors of human BAZ2B bromodomain | Q9UIF8 | AlphaScreen BAZ2B-H3K14Ac peptide displacement | Potency, µM (titrated, usually from 114 µM), actives largely listed as inhibitors | 360,000 tested, 4.4% active; also: nearly all actives have a fitted effect of over 60% in size
#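 AlphaScreen displacement: compounds (up to 110uM) incubated 30 min at room temperature with a preformed 50 nM BAZ2B/50 nM biotinylated H3K14Ac peptide complex in PBS pH 7.4 with Tween-20. Donor and acceptor beads at 10 ug/mL final added, 20 min light-protected before reading.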
# HP1b binding inh – blocks HP1-beta chromodomain binding to methylated histone tails; P83916; AlphaScreen HP1-beta / biotin-H3K9me3 peptide binding; Potency, µM (top dose mostly 114 µM), usual class: inhibitors; 390,000 tested, 0.56% active; AID 540317; also: nearly all actives have a fitted effect of over 70% in size
#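 AlphaScreen: HP1-beta (50 nM) preformed 30 min with biotin-H3(1-18)K9me3 peptide (50 nM) in PBS pH 7.4, 0.01% Tween-20. Compound added for 30 min at RT, then streptavidin donor/nickel chelate acceptor beads (10 ug/mL) for 30 min.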
# Numbers stand for hits; i = inactive; ? = inconclusive; nt = no result shown; [ ] = dose if it differs, or a comment. Calls follow the shape of the dose curve; as a rule, active = well fitted curve in the direction sought with a large enough effect; inconclusive = small, poorly fitted or top-dose-only effect, or another doubt; inactive = no such curve, though single readings can be large; an effect the other way counts as inactive or inconclusive.
SMILES,GLS inhibitor,L3MBTL1 block,JMJD2A Tudor,G9a block,BAZ2B block,HP1b binding inh
O=C(NNC(=S)Nc1ccccc1)c1cc(Br)ccc1Cl,i,nt,i,40µM,i,i
Oc1cccc2c(NC(=S)Nc3ccc(OC(F)F)cc3)cccc12,i,i,?,45µM,45µM,?
COc1cc(C(=O)NC(C)c2ccc(-n3ccnc3)cc2)cc(OC)c1C (stereo not given),i,nt,79.4µM,3.55µM,50.1µM,i
COc1ccc(N(CC(=O)NCCc2ccccc2)C(=O)CCC(=O)Nc2nccs2)cc1,i,nt,i,56.2µM,i,?
Cc1ccc(N/N=C/c2c(O)cc(C)oc2=O)cc1,i,i,i,?,?,i
Clc1ccccc1-c1ccc(/C=N/Nc2nncc(-c3ccccc3)n2)o1,i,i,i,i,i,i
Cc1ccc(S(=O)(=O)N/N=C/c2ccc(C(=O)O)cc2)cc1,i,i,i,11µM,i,i
CCCCN(CC)C(=O)c1ccc2c(c1)NC(=O)c1ccccc1S2,i,nt,i,i,i,i
Cc1cc(C2=NNC(=NC3CC3)SC2)c(C)n1-c1ccccc1F,i,i,28.2µM,?,?,?
CC(C)c1cc(/C=C(\C#N)C(=O)NCCCc2ccccc2)cc(C(C)C)c1O,nt,nt,nt,i,nt,nt
CC[C@]12C(=O)N(C)C[C@H]([C@@H]3C(=O)N(Cc4ccccc4)C(=O)[C@@H]31)N2C(=O)c1ccc(F)cc1,i,nt,i,nt,nt,i
Cn1c(NC(=O)c2ccccc2F)cc(=O)n(C)c1=O,i,nt,i,56µM,i,i
Cc1cc(C)nc(-n2nc(C)c3c(C(F)(F)F)cc(=O)[nH]c32)n1,i,i,i,i,i,i
O=C(CSc1ccccn1)N1CCN(c2cccc(Cl)c2)CC1,i,nt,79µM,2.8µM,i,i
O=C(NCCSc1ccccc1)c1ccccc1,i,nt,i,i[12.7 µM],i,i
O=S(=O)(Nc1cc(Sc2ncn[nH]2)c(O)c2ccccc12)c1ccccc1,i,nt,3.55µM,1.41µM,28.2µM,3.55µM
COc1ccccc1C(CCN(Cc1cccs1)C(C)=O)c1ccco1 (stereo not given),i,i,i,44.7µM,79.4µM,i
O=C1/C(=C\c2ccc(O)c(O)c2)N=C2CCCCCN12,2.5µM,?,3.2µM,28µM,?,i
O=C(CSc1nccc(=O)[nH]1)c1ccco1,i,i,i,?,i,i
CCCC(=O)Nc1ccc(Cl)c(NC(=S)NC(=O)c2ccco2)c1,i,i,i,50µM,i,i
CCCCN(C)S(=O)(=O)c1ccc(C(=O)Nc2nnc(CSC)o2)cc1,i,i,79µM,nt,?,i
Cc1ccc(S(=O)(=O)SC/C=C/CSS(=O)(=O)c2ccc(C)cc2)cc1,i,nt,3.2µM,nt,nt,?
CCOc1ccc(-c2cc3c(=O)n(Cc4nc(-c5ccc(OCC)c(OC)c5)oc4C)ccn3n2)cc1Cl,i,nt,i,i,i,i
Cc1cnc(NC(=O)/C=C/c2ccc(Br)o2)s1,i,i,i,nt,i,i
ON=C1c2ccccc2-c2ccccc21,i,nt,i,i,i,i
SMILES,GLS inhibitor,L3MBTL1 block,JMJD2A Tudor,G9a block,BAZ2B block,HP1b binding inh
COc1ccc(COCC(O)CN2CCC(CN3C(=O)c4cccc5cccc(c45)C3=O)CC2)cc1OC (stereo not given),i,i,i,79µM,i,i
COC(=O)CSc1nnc(NC(=O)C2CC(=O)N(c3ccc(F)cc3)C2)s1 (stereo not given),i,nt,i,39.8µM,i,i
COc1ccc(C(=O)Oc2c(Sc3ccc(Cl)cc3)c(C)nn2C(C)(C)C)cc1OC,i,nt,i,i,i,i
Cc1ccc(NC(=O)CSc2nc3c(oc4ccccc43)c(=O)n2Cc2ccco2)cc1F,i,nt,i,i,i,i
O=[N+]([O-])c1ccc(S(=O)(=O)CC(CN2CCCCC2)N2CCCCC2)cc1 (stereo not given),i,i,i,35µM,i,i
Cc1nc(SCc2nc3c(O)cccc3[nH]2)c2oc3ccccc3c2n1,i,i,28µM,nt,nt,i
CC(C)(C)c1ccc(OCCNC(=O)c2ncn[nH]2)cc1,i,nt,i,i,11µM,i
COc1ccc(CCNC(=O)CCCCn2c(=O)c3ccccc3n(Cc3ccc(Cl)cc3)c2=O)cc1OC,i,nt,i,i,i,i
OCCNc1nc(N2CCN(c3ccccc3)CC2)nc2ccccc12,i,nt,i,79µM,i,i
CN1CCN(C(=O)CCCN2C(=O)/C(=C/c3ccc(Cl)cc3)SC2=S)CC1,i,i,?,i[12.7 µM],?,i
C[C@@H](O)[C@H]1C(=O)N2C(C(=O)O)=C(S[C@@H]3CN[C@H](CNS(N)(=O)=O)C3)[C@H](C)[C@H]12,i,nt,nt,?,nt,nt
Cc1cnc(CNc2ncnc3ccc(-c4ccccc4C(F)(F)F)cc23)cn1,nt,nt,nt,i[0.501 µM],nt,nt
S=c1[nH]nc(C2CCCCC2)n1/N=C/C=C/c1ccccc1,?,i,79.4µM,10µM,?,i
COc1ccc(-c2nc(C(=O)O)cs2)cc1OC,i,i,?,?,i,i
C=CCn1c(C)cc(-c2csc(NC(=O)CCc3nc4ccccc4c(=O)[nH]3)n2)c1C,i,i,i,32µM,?,i
O=C1CC(C(=O)O)S/C(=N\NC(=O)c2ccccc2)N1 (stereo not given),i,i,1.4µM,?,50µM,i
Oc1ccc(/C=N/N2CCN(C3c4ccccc4-c4ccccc43)CC2)c(O)c1,i,?,40µM,40µM,?,?
CCc1ccc(C2C(C#N)=C(N)Oc3cc(N)ccc32)cc1 (stereo not given),i,i,i,?,?,i
Cc1ccc(S(=O)(=O)NN2C(=O)/C(=C/c3cccc(F)c3)SC2=S)cc1,i,nt,i,i[0.501 µM],?,i
CC(=O)Nc1cccc(NC(=O)CSc2nnc(Cc3cccn3C)n2-c2ccc(C)cc2)c1,i,i,i,50.1µM,?,i
O=C(NC1CCCc2ccccc21)c1cc(S(=O)(=O)N2CCOCC2)ccc1F (stereo not given),i,i,i,i,nt,i
Cc1cc(NC(=O)CN2C(=O)CSc3ccc(S(=O)(=O)N(C)C)cc32)ccc1Br,i,nt,i,i,i,i
O=c1[nH]cnc2c1sc(=S)n2-c1ccccc1,i,i,89.1µM,2.24µM,i,i
Cc1ccc(C)c(N2CCN(S(=O)(=O)c3cc(C(=O)Nc4ccc(Oc5ccccc5)cc4)ccc3F)CC2)c1,i,nt,i,i,i,i
